PubChem BioAssay (NCI)
This is part of a sample that, as a whole, favours compounds with a hit. Of some 79,000 tested, about 15% had one in any assay. Active and inactive are the calls of the source. No stated cut-off is given here; in the data, active means growth inhibition above about 70%; inactive means the rest.

Tests used:
[1] = NCI Yeast Anticancer Drug Screen. Data for the rad52 strain (AID 147);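 further: 0% = growth of vehicle-treated control cultures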; conditions: S. cerevisiae rad52 mutant growth inhibition, stronger effect = higher value
How it was run: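 Growth of repair-deficient yeast cells was compared between compound-treated and vehicle-treated cultures to give percent inhibition.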

[2] = NCI Yeast Anticancer Drug Screen. Data for the wt1 strain (AID 149);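 further: 0% = growth of vehicle-treated wt1 cultures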; conditions: S. cerevisiae wt1 strain (SPY 50644) growth inhibition, stronger effect = higher value
How it was run: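 Yeast wt1 strain exposed to compounds; growth inhibition measured relative to vehicle-treated controls.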

[3] = NCI Yeast Anticancer Drug Screen. Data for the rad50EPP+ strain (AID 151);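 further: 0% = growth of vehicle-treated control cultures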; conditions: S. cerevisiae rad50 mutant strain, stronger effect = higher value
How it was run: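 Measured: growth inhibition of rad50EPP+ yeast. Reference: vehicle-treated controls. Screen uses strains with defined genetic alterations in DNA damage repair or cell cycle control.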

[4] = NCI Yeast Anticancer Drug Screen. Data for the mgt1 strain (AID 153); conditions: S. cerevisiae mgt1 mutant growth inhibition, stronger effect = higher value
How it was run: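 Compounds were applied to mgt1 mutant yeast, and growth was then compared against vehicle-treated control cultures to give percent inhibition.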

[5] = NCI Yeast Anticancer Drug Screen. Data for the rad50 strain (AID 155);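 further: 0% = growth of vehicle-only cultures of the same strain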; conditions: S. cerevisiae rad50 strain growth inhibition, stronger effect = higher value
How it was run: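 Yeast carrying a defined DNA repair defect were exposed to test compounds, and growth was compared with vehicle-treated controls to give percent inhibition.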

[6] = NCI Yeast Anticancer Drug Screen. Data for the mec2-1 strain (AID 157); conditions: S. cerevisiae mec2-1 strain, stronger effect = higher value
How it was run: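 Compounds were applied to mec2-1 yeast cells. Their growth was then compared with that of vehicle-treated cultures to give growth inhibition.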

[7] = NCI Yeast Anticancer Drug Screen. Data for the sgs1 mgt1 strain (AID 161);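 further: 0% = growth of cultures given vehicle only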; conditions: S. cerevisiae sgs1 mgt1 strain, stronger effect = higher value
How it was run: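 Growth of a repair-deficient yeast mutant was monitored after compound treatment and expressed as inhibition relative to vehicle-treated cultures.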

[8] = NCI Yeast Anticancer Drug Screen. Data for the CLN2oe strain (AID 163);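 further: 0% = growth of vehicle-only control cultures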; conditions: S. cerevisiae CLN2oe strain, stronger effect = higher value
How it was run: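 Cells of an engineered yeast line with disturbed cell-cycle regulation are treated with compound. Inhibition of growth is then calculated relative to the vehicle-treated reference.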

[9] = NCI Yeast Anticancer Drug Screen. Data for the cln2 rad14 strain (AID 165);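 further: 0% = growth equal to vehicle treated cultures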; conditions: S. cerevisiae cln2 rad14 strain, stronger effect = higher value
How it was run: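 Strain: cln2 rad14 yeast, altered in cell cycle control and DNA damage repair. Read-out: growth inhibition vs vehicle.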

[10] = NCI Yeast Anticancer Drug Screen. Data for the bub3 strain (AID 167); conditions: S. cerevisiae bub3 mutant strain, stronger effect = higher value
How it was run: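 Compounds were applied to a genetically altered yeast strain carrying a cell-cycle control defect. Growth inhibition was scored against vehicle-treated controls.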

[11] = NCI Yeast Anticancer Drug Screen. Data for the wt2 strain (AID 169);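 further: 0% = growth of vehicle-treated yeast cultures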; conditions: S. cerevisiae wt2 strain growth inhibition, stronger effect = higher value
How it was run: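 Growth of compound-treated yeast is measured and expressed as inhibition relative to vehicle-only controls.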

[12] = NCI Yeast Anticancer Drug Screen. Data for the mlh1 strain (AID 171);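 further: 0% = growth of vehicle-treated control cultures of the same strain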; conditions: S. cerevisiae mlh1 strain growth inhibition, stronger effect = higher value
How it was run: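 Test agents were incubated with yeast bearing a defined DNA damage repair or cell cycle control alteration; values are growth inhibition normalised to vehicle-treated cultures.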

[13] = NCI Yeast Anticancer Drug Screen. Data for the sgs1 strain (AID 173);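 further: 0% = growth of vehicle-only control cultures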; conditions: S. cerevisiae sgs1 mutant, stronger effect = higher value
How it was run: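 Strain with an altered DNA repair or cell cycle pathway exposed to compound. Growth then measured. Value = inhibition versus vehicle control.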

[14] = NCI Yeast Anticancer Drug Screen. Data for the mlh1 rad18 strain (AID 175); conditions: S. cerevisiae mlh1 rad18 strain growth inhibition, stronger effect = higher value
How it was run: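 A repair-deficient yeast strain is exposed to test compound, and growth is scored relative to vehicle-treated controls.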

[15] = NCI Yeast Anticancer Drug Screen. Data for the rad18 strain (AID 177); conditions: S. cerevisiae rad18 mutant growth inhibition, stronger effect = higher value
How it was run: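 DNA-repair-defective yeast; compound treatment; growth inhibition scored against vehicle.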

[16] = at 5.0 µM (retest, dose inferred, filed as 0.5)
[17] = at 50.0 µM (retest, dose inferred, filed as 5.0)

Measured: growth inhibition

COC1=CCC23C(=O)C=CC(=O)C2(C1)C(=O)c1ccccc1C3=O (stereo unspecified)
inactive: [1]; at 1.2 µM -40% | [1]; at 3.7 µM -35% | [1]; at 11.0 µM 12% | [1]; at 33.0 µM 54% | [2]; at 1.2 µM -34% | [2]; at 3.7 µM -24% | [2]; at 11.0 µM -16% | [2]; at 33.0 µM -1% | [3]; at 1.2 µM 19% | [3]; at 3.7 µM 17% | [3]; at 11.0 µM 25% | [3]; at 33.0 µM 30% | [3]; at 100.0 µM 62% | [4]; at 1.2 µM -24% | [4]; at 3.7 µM -14% | [4]; at 11.0 µM 6% | [4]; at 33.0 µM 40% | [5]; at 1.2 µM -27% | [5]; at 3.7 µM -47% | [5]; [16] 19% | [5]; at 11.0 µM 12% | [5]; at 33.0 µM 52% | [5]; at 50.0 µM 65.8% | [6]; at 1.2 µM 8% | [6]; at 3.7 µM -4% | [6]; [16] 20% | [6]; at 11.0 µM -11% | [6]; at 33.0 µM 34% | [6]; at 50.0 µM 55.5% | [7]; [16] -2% | [8]; at 1.2 µM 17% | [8]; at 3.7 µM 8% | [8]; at 11.0 µM 18% | [8]; at 33.0 µM 38% | [9]; [16] 0% | [9]; [17] -49% | [9]; at 50.0 µM 36.5% | [10]; at 1.2 µM -30% | [10]; at 3.7 µM -38% | [10]; [16] 2% | [10]; at 11.0 µM -29% | [10]; at 33.0 µM 15% | [11]; at 1.2 µM -11% | [11]; at 3.7 µM -5% | [11]; at 11.0 µM 23% | [11]; at 33.0 µM 40% | [12]; at 1.2 µM -11% | [12]; at 3.7 µM -25% | [12]; at 11.0 µM -2% | [12]; at 33.0 µM 54% | [13]; at 1.2 µM 10% | [13]; at 3.7 µM -6% | [13]; at 11.0 µM 24% | [13]; at 33.0 µM 61% | [14]; [16] 26% | [14]; at 50.0 µM 68.2% | [15]; at 1.2 µM -21% | [15]; at 3.7 µM -20% | [15]; at 11.0 µM 32% | [15]; at 33.0 µM 44%
active: [1]; at 100.0 µM 89% | [2]; at 100.0 µM 93% | [4]; at 100.0 µM 93% | [5]; [17] 72% | [5]; at 100.0 µM 87% | [6]; [17] 88% | [6]; at 100.0 µM 91% | [7]; [17] 76% | [7]; at 50.0 µM 74.7% | [8]; at 100.0 µM 92% | [10]; [17] 78% | [10]; at 50.0 µM 74.4% | [10]; at 100.0 µM 91% | [11]; at 100.0 µM 93% | [12]; at 100.0 µM 95% | [13]; at 100.0 µM 93% | [14]; [17] 84% | [15]; at 100.0 µM 83%

OC1(c2ccccc2)C2CC=CC2C1(c1ccccc1)c1ccccc1 (stereo unspecified)
active: [7]; [17] 70% | [13]; at 100.0 µM 77% | [14]; [17] 76%
inactive: [1]; at 1.2 µM 0% | [1]; at 3.7 µM -1% | [1]; at 11.0 µM 4% | [1]; at 33.0 µM 34% | [1]; at 100.0 µM 63% | [2]; at 1.2 µM -4% | [2]; at 3.7 µM -7% | [2]; at 11.0 µM -8% | [2]; at 33.0 µM -7% | [2]; at 100.0 µM 21% | [3]; at 1.2 µM -7% | [3]; at 3.7 µM -1% | [3]; at 11.0 µM 2% | [3]; at 33.0 µM -5% | [3]; at 100.0 µM -5% | [4]; at 1.2 µM -4% | [4]; at 3.7 µM -2% | [4]; at 11.0 µM -5% | [4]; at 33.0 µM -4% | [4]; at 100.0 µM 16% | [5]; at 1.2 µM -2% | [5]; at 3.7 µM 6% | [5]; [16] 12% | [5]; at 11.0 µM 12% | [5]; at 33.0 µM 43% | [5]; [17] 53% | [5]; at 50.0 µM 12.1% | [5]; at 100.0 µM 62% | [6]; at 1.2 µM -3% | [6]; at 3.7 µM -2% | [6]; [16] -6% | [6]; at 11.0 µM -6% | [6]; at 33.0 µM 18% | [6]; [17] -10% | [6]; at 50.0 µM -14.2% | [6]; at 100.0 µM 49% | [7]; [16] 16% | [7]; at 50.0 µM 11.1% | [8]; at 1.2 µM 2% | [8]; at 3.7 µM 8% | [8]; at 11.0 µM 2% | [8]; at 33.0 µM -7% | [8]; at 100.0 µM 10% | [9]; [16] 15% | [9]; [17] 19% | [9]; at 50.0 µM -3.15% | [10]; at 1.2 µM 0% | [10]; at 3.7 µM 2% | [10]; [16] -3% | [10]; at 11.0 µM -9% | [10]; at 33.0 µM 2% | [10]; [17] 52% | [10]; at 50.0 µM 10.9% | [10]; at 100.0 µM 27% | [11]; at 1.2 µM -8% | [11]; at 3.7 µM -11% | [11]; at 11.0 µM -8% | [11]; at 33.0 µM 7% | [11]; at 100.0 µM 54% | [12]; at 1.2 µM -3% | [12]; at 3.7 µM 1% | [12]; at 11.0 µM 7% | [12]; at 33.0 µM 13% | [12]; at 100.0 µM 45% | [13]; at 1.2 µM -15% | [13]; at 3.7 µM -2% | [13]; at 11.0 µM -2% | [13]; at 33.0 µM 54% | [14]; [16] 19% | [14]; at 50.0 µM 0.45% | [15]; at 1.2 µM -8% | [15]; at 3.7 µM -4% | [15]; at 11.0 µM -4% | [15]; at 33.0 µM 1% | [15]; at 100.0 µM 41%
